The values that follow come from PMC11062922 (Nature Chemical Biology, 2023).

Read-outs that look alike come from different tables or passages of the source.

For one assay, the system named is ABL1. Also on record: species or system human, MV4-11 + K-562 + COLO205 + SK-N-BE2 + OVCAR-8. Conditions: read-out: apparent Kd; compound concentrations: 100 nM and 1000 nM (sheet 'Samples'), CATDS: 1.34944121173274E-2; n = 1.
Another assay has as its system ABL2. Also on record: species or system human, MV4-11 + K-562 + COLO205 + SK-N-BE2 + OVCAR-8. The settings on record: read-out: apparent Kd, n = 1.
The test system of a further assay is BCR. Also on record: species or system human, MV4-11 + K-562 + COLO205 + SK-N-BE2 + OVCAR-8. Conditions: read-out: apparent Kd, n = 1.
In the next assay the test system is CLK1. Also on record: species or system human, MV4-11 + K-562 + COLO205 + SK-N-BE2 + OVCAR-8. Conditions: read-out: apparent Kd, n = 1.
A further assay concerns CLK4. Also on record: species or system human, MV4-11 + K-562 + COLO205 + SK-N-BE2 + OVCAR-8. The settings on record: read-out: apparent Kd, n = 1.
The test system of another assay is CSNK2A1;CSNK2A3. Also on record: species or system human, MV4-11 + K-562 + COLO205 + SK-N-BE2 + OVCAR-8. Conditions: read-out: apparent Kd; compound concentrations: 100 nM and 1000 nM (sheet 'Samples'), CATDS: 1.12264805832196E-2; n = 1.
The next assay has as its system CSNK2A2. Also on record: species or system human, MV4-11 + K-562 + COLO205 + SK-N-BE2 + OVCAR-8. The settings on record: read-out: apparent Kd; compound concentrations: 100 nM and 1000 nM (sheet 'Samples'), CATDS: 1.1107914266042299E-2; n = 1.
For a further assay, the system named is FRK. Also on record: species or system human, MV4-11 + K-562 + COLO205 + SK-N-BE2 + OVCAR-8. The settings on record: read-out: apparent Kd; compound concentrations: 100 nM and 1000 nM (sheet 'Samples'), CATDS: 1.0457896251618699E-2; n = 1.
Another assay deals with FYN. Also on record: species or system human, MV4-11 + K-562 + COLO205 + SK-N-BE2 + OVCAR-8. The settings on record: read-out: apparent Kd; compound concentrations: 100 nM and 1000 nM (sheet 'Samples'), CATDS: 1.4785651294397E-2; n = 1.
For a further assay, the system named is HCK. Also on record: species or system human, MV4-11 + K-562 + COLO205 + SK-N-BE2 + OVCAR-8. The settings on record: read-out: apparent Kd, compound concentrations: 100 nM and 1000 nM (sheet 'Samples'), n = 1.
The next assay concerns LCK. Also on record: species or system human, MV4-11 + K-562 + COLO205 + SK-N-BE2 + OVCAR-8. The settings on record: read-out: apparent Kd; compound concentrations: 100 nM and 1000 nM (sheet 'Samples'), CATDS: 2.8625863065429399E-2; n = 1.
In another assay the test system is PTK6. Also on record: species or system human, MV4-11 + K-562 + COLO205 + SK-N-BE2 + OVCAR-8. Conditions: read-out: apparent Kd; compound concentrations: 100 nM and 1000 nM (sheet 'Samples'), CATDS: 5.57669232791278E-2; n = 1.
The target in another assay is Q6ZSR9 (human, UniProt Q6ZSR9). Also on record: species or system MV4-11 + K-562 + COLO205 + SK-N-BE2 + OVCAR-8. Conditions: read-out: apparent Kd; compound concentrations: 100 nM and 1000 nM (sheet 'Samples'), CATDS: 1.0084125464563E-2; n = 1.
Sequence of Q6ZSR9 (Q6ZSR9 whole entry, looked up): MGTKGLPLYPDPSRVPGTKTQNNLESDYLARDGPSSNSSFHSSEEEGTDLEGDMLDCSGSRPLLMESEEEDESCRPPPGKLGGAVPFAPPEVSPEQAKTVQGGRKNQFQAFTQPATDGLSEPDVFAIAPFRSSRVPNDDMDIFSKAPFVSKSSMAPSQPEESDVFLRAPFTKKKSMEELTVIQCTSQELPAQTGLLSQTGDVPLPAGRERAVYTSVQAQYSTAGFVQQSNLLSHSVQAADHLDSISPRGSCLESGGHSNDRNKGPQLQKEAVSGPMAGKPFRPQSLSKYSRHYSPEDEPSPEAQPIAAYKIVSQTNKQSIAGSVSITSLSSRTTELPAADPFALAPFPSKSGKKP
The test system of a further assay is RET. Also on record: species or system human, MV4-11 + K-562 + COLO205 + SK-N-BE2 + OVCAR-8. The settings on record: read-out: apparent Kd; compound concentrations: 100 nM and 1000 nM (sheet 'Samples'), CATDS: 2.6340417566827701E-2; n = 1.
In the next assay the test system is YES1. Also on record: species or system human, MV4-11 + K-562 + COLO205 + SK-N-BE2 + OVCAR-8. The settings on record: read-out: apparent Kd, compound concentrations: 100 nM and 1000 nM (sheet 'Samples'), n = 1.
For a further assay, the system named is RIPK2. Also on record: species or system human, MV4-11 + K-562 + COLO205 + SK-N-BE2 + OVCAR-8. The settings on record: read-out: apparent Kd, n = 1.
A further assay has as its system ACOX1. Also on record: species or system human, MV4-11 + K-562 + COLO205 + SK-N-BE2 + OVCAR-8. Conditions: read-out: apparent Kd, n = 1.
The next assay deals with GAK. Also on record: species or system human, MV4-11 + K-562 + COLO205 + SK-N-BE2 + OVCAR-8. Conditions: read-out: apparent Kd; compound concentrations: 100 nM and 1000 nM (sheet 'Samples'), CATDS: 6.3505143893273594E-2; n = 1.
The subject of a further assay is RIPK3. Also on record: species or system human, MV4-11 + K-562 + COLO205 + SK-N-BE2 + OVCAR-8. Conditions: read-out: apparent Kd; compound concentrations: 100 nM and 1000 nM (sheet 'Samples'), CATDS: 0.107109560808048; n = 1.
Where [1] appears, read: compound concentrations:100 nM and 1000 nM (sheet 'Samples').

Consider `CNC(=O)c1ccccc1Nc1nc(Nc2cccc(CS(C)(=O)=O)c2)ncc1C.O=CO` [GSK1520489A], for which the potency estimated from few doses in the assay on ABL1 is 401 nM; in the assay on ABL2 (compound concentrations: 100 nM and 1000 nM (sheet 'Samples'), CATDS: 1.36244790700583E-2) it was 389 nM; in the assay with BCR (compound concentrations: 100 nM and 1000 nM (sheet 'Samples'), CATDS: 1.52044449937046E-2) it was 280 nM; in the assay with CLK1 (compound concentrations: 100 nM and 1000 nM (sheet 'Samples'), CATDS: 2.0431825511786902E-2) it was 131 nM; in the assay on CLK4 (compound concentrations: 100 nM and 1000 nM (sheet 'Samples'), CATDS: 1.6424162942173099E-2) it was 226 nM; in the assay on CSNK2A1;CSNK2A3, 773 nM. Moreover, the potency estimated from few doses in the assay with CSNK2A2 was 807 nM; in the assay on FRK, 1050 nM; in the assay with FYN, 304 nM; with HCK (CATDS: 2.2518734177974401E-2), 105 nM; with LCK it was 63 nM; with PTK6, 19.7 nM. For the same molecule, the results for the potency estimated from few doses with Q6ZSR9, with RET and with YES1 (CATDS: 2.28565858871594E-2) were 1260 nM, 74.6 nM and 101 nM, respectively.

`CC(=O)c1c(-c2ccncc2)[nH]c(-c2ccncc2)c1C` [GW493036X]: the potency estimated from few doses with ABL2 (setting [1]) is 482 nM; with BCR (setting [1]), 277 nM; in the assay with CLK1 (setting [1]), 10.9 nM; with CLK4 (setting [1]) it was 1.62 nM; with RIPK2 (setting [1]), 1000 nM.

Consider `O=C1Nc2ccc(F)cc2/C1=C/c1ccc[nH]1` [RO0272148-000], for which, in the assay on ACOX1 (compound concentrations: 100 nM and 1000 nM (sheet 'Samples'), CATDS: 0.35170736518262402), the potency estimated from few doses is 1160 nM.

Turning to `COc1ccc(C2=C(Nc3cccc(O)c3)C(=O)NC2=O)cc1` [SB-390766], the potency estimated from few doses with ACOX1 (setting [1]) is 861 nM.

Regarding `CCCCCNC(=O)[C@@H]1CCCN2C(=O)CC[C@H](NC(=O)[C@H](Cc3ccc(OP(=O)(O)O)cc3)NC(C)=O)C(=O)N12` [RO0324694-000], the potency estimated from few doses in the assay with ACOX1 (setting [1]) is 1640 nM.

On to `NC(=O)c1sc(-n2cnc3ccc(C(F)(F)F)cc32)cc1OCc1ccccc1Br` [GW853606X], for which, in the assay on ACOX1 (setting [1]), the potency estimated from few doses is 2200 nM.

For `Cc1[nH]nc2c1N=C(c1ccccc1Cl)c1cc([N+](=O)[O-])ccc1N2` [RO0274406-000], in the assay on ACOX1 (compound concentrations: 100 nM and 1000 nM (sheet 'Samples'), CATDS: 6.8791722684654694E-2), the potency estimated from few doses is 1400 nM.

On to `Cc1ccc(C(=O)NC2CC2)cc1-c1ccc2[nH]ncc2c1` [GW820759X], for which the potency estimated from few doses in the assay with ACOX1 (compound concentrations: 100 nM and 1000 nM (sheet 'Samples'), CATDS: 0.303559006930335) was 1410 nM.

Turning to `COc1ccc(-c2nn3ncccc3c2-c2ccnc(Nc3ccc4c(c3)OCCO4)n2)cc1` [GW827106X], the potency estimated from few doses in the assay with ACOX1 (compound concentrations: 100 nM and 1000 nM (sheet 'Samples'), CATDS: 4.5987124512604401E-2) was 1840 nM; with GAK, 888 nM.

On to `Cc1ccc(CC(=O)N2CCc3cc(-c4cn(C)c5ncnc(N)c45)ccc32)cc1` [GSK2634758A], for which the potency estimated from few doses with ACOX1 (compound concentrations: 100 nM and 1000 nM (sheet 'Samples'), CATDS: 0.17317335895949701) was 1310 nM.

Regarding `Cc1ccc(NC(=O)Nc2ccccc2)cc1-c1ccc(C(=O)Nc2ccncc2)cc1` [GSK1398471A], the potency estimated from few doses with HCK (CATDS: 0.185556916463613) was 507 nM; in the assay on RIPK2 (compound concentrations: 100 nM and 1000 nM (sheet 'Samples'), CATDS: 0.252300510926462), 310 nM; with RIPK3, 1620 nM; in the assay on YES1 (CATDS: 0.19959075009265401), 448 nM.
